BoNT-F LC inh: inhibitors of Botulinum neurotoxin F light chain protease. Multiplex microsphere protease cleavage assay, flow cytometry. 0.22% of 360,000 active. inhibition, % at 10 µM; in the data active = inhibition above about 35%, passing the limit was not always enough; inconclusive = no clear call, values can overlap the other calls
MazEF act: activators of E. coli MazEF toxin-antitoxin RNase; AID 504720; 0.32% of 350,000 active; activation, % at 20 µM; FAM/BHQ RNA-DNA oligo cleavage fluorescence, 5 h; in the data active = activation above about 50%
Target sequence (P0AE70 whole entry, looked up): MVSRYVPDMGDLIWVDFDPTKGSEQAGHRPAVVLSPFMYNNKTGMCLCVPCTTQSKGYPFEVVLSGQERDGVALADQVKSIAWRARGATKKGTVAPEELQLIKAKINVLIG
BoNT A protease: BoNT A light chain protease inhibition. multiplex microsphere protease substrate cleavage, flow cytometry. inhibition, % at 10 µM. 0.17% of 360,000 active. AID 588499
Bead autofluor: flagged as autofluorescent in microsphere protease counterscreen; compound autofluorescence counterscreen, microsphere flow cytometry; stronger effect = higher value; fluorescence intensity (concentration not given with the values); 3.1% of 360,000 active; AID 624483; in the data active = fluorescence intensity above about 16000; inconclusive = no clear call, values can overlap the other calls
Anthrax LF inh2: inhibitors of Bacillus anthracis lethal factor protease; P15917; multiplex microsphere protease cleavage assay, LF; inhibition, % at 10 µM; 0.12% of 360,000 active
Large screens that a line does not name were inactive. Hits are enriched below; roughly 3.7% of the tested compounds scored in any of these assays. Rule as the data show it, unless noted: active = inhibition above about 30%; inconclusive = no clear call, values can overlap the other calls; inactive = below that.

COc1ccc(-c2cc3nc(C)cc(C)n3n2)cc1	Bead autofluor 20324
Cc1noc(C)c1C(=O)Nc1nc(C23CC4CC(CC(C4)C2)C3)cs1	Bead autofluor 23212
O=C(CN1C(=O)c2ccc(Br)cc2C1=O)NCC1CCCO1 (centres undefined)	none
O=C(CC12CC3CC(CC(C3)C1)C2)NCc1ccncc1	Bead autofluor 16408
COCCC(=O)N1CCC(Oc2ccc(C(=O)N(C)CCCC3CCCC3)cc2)CC1	none
O=C(CSc1nc2ccccc2c(=O)n1CCCN1CCOCC1)Nc1ccccc1OC(F)F	none
Cc1ccc2ccccc2c1C(O)c1ncc(-c2cccc(C(F)(F)F)c2)[nH]1 (centres undefined)	none (no result: MazEF act)
COc1ccccc1NC(=O)CNC(=O)c1ccccc1C	Bead autofluor 24190
CCS(=O)(=O)n1nc(-c2ccco2)nc1SC	none
COc1cc(/C=C2/CC/C(=C/c3ccc(O)c(OC)c3)C2=O)ccc1O	none
COc1ccc(NC(=O)C2(C)Cc3c(-c4ccc(N(C)C)cc4)ccnc3O2)cn1 (centres undefined)	none (no result: MazEF act)
CC(=O)c1ccc(S(=O)(=O)Nc2cc3c(cc2C(C)=O)OCO3)cc1	none
CCN1CCN(c2ccc(NC(=O)c3ccco3)cc2)CC1	none
COc1ccc(CC(C(=O)Nc2cc(C)ccc2C)/C(N)=N/O)cc1 (centres undefined)	Bead autofluor 16939
O=C(Nc1nc2n(n1)C(c1ccc(Cl)cc1)CC(c1ccc(Cl)cc1)N2)c1ccco1 (centres undefined)	none (no result: BoNT-F LC inh, BoNT A protease, Bead autofluor, Anthrax LF inh2)
COc1ccccc1N(C)S(=O)(=O)c1ccc(C(=O)Nc2ccncc2)cc1	none
CCOC(=O)c1cc2c(C)n(-c3ccc(C)cc3)c(C)c2ccc1=O	Bead autofluor 22981
Cc1onc(-c2ccccc2)c1C(=O)OCC(=O)c1ccc[nH]1	none
O=C(Nc1ccc(CN2CCOCC2)cc1)c1cccs1	Bead autofluor 22111
O=C(N/N=C/c1ccccc1F)c1ccccc1OCc1ccccc1	none
O=S1(=O)CCC(NS(=O)(=O)/C=C/c2ccccc2)C1 (centres undefined)	Bead autofluor 22642
Cc1oc(-c2ccccc2F)nc1CN1CCC(C(=O)NC2CC2)CC1	Bead autofluor 20198
CCn1c(CNC(=O)c2cccs2)nnc1SCC(=O)Nc1cc(Cl)ccc1C	BoNT A protease inconclusive, Bead autofluor 21203
COc1ccccc1C1Nc2ccccc2NC2=C1C(=O)CC(C)(C)C2 (centres undefined)	BoNT-F LC inh 36.6
COc1ccc(-c2nc(-c3ccncc3)no2)cc1	MazEF act 91
CC(=NCCN1CCCCC1)c1c(O)[nH]c(=O)[nH]c1=O	Bead autofluor 16267
O=C(COc1ccc(-c2ccccc2)cc1)N1CCN(S(=O)(=O)Cc2ccccc2)CC1	Bead autofluor 16462
O=C(Nc1ccc(F)cc1)Nc1nnc([C@@H]2C[C@H](O)[C@@H](CO)O2)s1	none (no result: MazEF act)
Cc1nc(NC(=O)COc2ccccc2)sc1C(=O)Nc1cccc(Cl)c1	BoNT A protease inconclusive, Bead autofluor 24209
COc1ccccc1/C=C/C(=O)c1c2c(c(C)[nH]c1=O)CCCC2	BoNT A protease inconclusive, Bead autofluor 21882
NS(=O)(=O)c1ccc(CCNC(=O)c2cc(-c3ccc(Br)cc3)nc3ccccc23)cc1	none
CC(C)COC(=O)Nc1nnc(SCc2ccccc2F)s1	Bead autofluor 22547
CC(C)=CCC/C(C)=C/CNC(=O)C[C@H]1C[C@H](C(=O)N2CCCCC2)[C@@]2(CCc3ccccc3)c3[nH]c4cc(-c5ccco5)ccc4c3CCN2C1=O	MazEF act 75
COc1ccc(C2NC(=O)NC3=C2C(=O)CCC3)cc1 (centres undefined)	BoNT-F LC inh inconclusive
N/C(=N\OC(=O)C12CC3CC(CC(C3)C1)C2)c1ccccc1	Bead autofluor 17662
CC(C)C[C@@H]1COc2cccc(N3CCN(Cc4ccccc4F)CC3)c2S(=O)(=O)N1	none (no result: MazEF act)
CC1(C)N=C(c2ccc(Cl)cc2)C(=O)N1	Bead autofluor 23886
Cc1ccc2nc(C3CCCCC3)c(Cc3cccc(Cl)c3)n2c1	none (no result: MazEF act)
Cc1c(C(=O)NC(C)CN2CCCCC2)oc2ccccc12 (centres undefined)	Bead autofluor 17372
CC(C)(C)C(=O)Nc1nnc(CSCc2ccccc2F)s1	Bead autofluor 19760
O=C1C2C3C=CC(C3)C2C(=O)N1CN(Cc1ccccc1)CN1C(=O)C2C3C=CC(C3)C2C1=O (centres undefined)	Bead autofluor 16805
COc1ccc(C(=O)Nc2ccc(C)cn2)c(OC)c1	Bead autofluor 21063
CCn1cc(C(=O)NCc2ccco2)c(=O)c2cc(S(=O)(=O)N3CCCCCC3)ccc21	BoNT A protease inconclusive, Bead autofluor 21862
N#C/C(=C\c1ccc(-c2nc3ccccc3s2)o1)C(N)=O	BoNT-F LC inh inconclusive
COc1ccc(C2CC(c3ccc(Cl)cc3)Nc3nc(NC(=O)c4ccco4)nn32)cc1 (centres undefined)	MazEF act 160
O=C(C[n+]1cc(Br)cc2ccccc21)c1ccc(Br)cc1	BoNT A protease 120, Anthrax LF inh2 45
CC(=NNC(=S)SCc1ccccc1)c1ccccn1	BoNT-F LC inh 83.1, BoNT A protease 41.8, Anthrax LF inh2 56.9
Cc1cccc(NC(=S)N=Nc2c(O)n(CN3CCOCC3)c3ccccc23)c1C	none
CCOc1ccccc1NC(=O)Nc1c(C)n(-c2ccccc2)c(=O)n1C	Bead autofluor 20830
CCOc1ccc(-c2c(=O)n(OCc3ccccc3Br)c3ccccc3[n+]2[O-])c(OCC)c1	none
CCOc1ccc(C(=O)NCc2ccc3c(c2)OCO3)cc1OCC	none (no result: BoNT-F LC inh, BoNT A protease, Bead autofluor, Anthrax LF inh2)
Cc1ccccc1NC(=O)Cn1cccc1	none
COc1ccc(C(=O)Nc2nc3cc(OC)c(OC)cc3c(=O)[nH]2)cc1	Bead autofluor 25582
CCCCc1cc(=O)oc2cc(OC(C)C(=O)NCC3CCC(C(=O)O)CC3)c(Cl)cc12 (centres undefined)	none
CC(Oc1cccc(Cl)c1)C(=O)Nc1nc(-c2ccccn2)cs1 (centres undefined)	BoNT-F LC inh inconclusive, BoNT A protease inconclusive, Bead autofluor inconclusive, Anthrax LF inh2 inconclusive
Cc1ccc(-n2ncc(C(=O)NCc3ccc4c(c3)OCO4)c2NC(=O)c2ccco2)cc1C	BoNT A protease inconclusive, Bead autofluor 21894
O=C(c1ccccc1OCc1ccccc1Br)N1CCN(c2ncccn2)CC1	Bead autofluor 16398
CSc1ccccc1NC(=O)CN(C)C(=O)CNC(=O)c1ccc(Oc2ccccc2)cc1	none
OC(c1ccc(Cl)c(F)c1)c1ncc(-c2cccc(C(F)(F)F)c2)[nH]1 (centres undefined)	none (no result: MazEF act)
Cc1ccccc1OCC(=O)N1N=C(C(F)(F)F)CC1(O)C(C)(C)C (centres undefined)	none
OC(c1cccc(Cl)c1)c1nc(-c2ccc(F)c(Cl)c2)cs1 (centres undefined)	none (no result: MazEF act)
C#CC[N+]1(CC#Cc2ccccc2)CCCCC1	none
COc1ccc(NC(=O)c2sc3nc(-c4cccnc4)ccc3c2N)cc1	none (no result: BoNT-F LC inh, BoNT A protease, Bead autofluor, Anthrax LF inh2)
NS(=O)(=O)c1ccc(CCNC(=O)C2CCCCN2S(=O)(=O)c2ccccc2)cc1 (centres undefined)	Bead autofluor 21340
C#CC1(N2CCCCC2)CCCCC1	none
Cc1nc2c(C(=O)NCCC3=CCCCC3)c[nH]n2c(=O)c1Cl	Bead autofluor 23190
CC(=NCCCO)c1c(O)[nH]c(=O)[nH]c1=O	none
